The values that follow come from PubChem BioAssay AID720594 (Broad Institute, 2013).

The structures appear in SMILES notation. Potency and affinity values are given separately. Active and inactive are the calls of the source.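 The calls were made as follows: active = falling ATP light signal with a fitted half-maximal concentration at most twice the highest valid tested dose; inconclusive = flat fit with moderate signal loss, or poor fit; inactive = the rest.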

The nature of the assay: ATP-based viability loss in HepG2 cells – cell-based, CellTiter-Glo luminescence, dry powder, set 3, cytotoxicity control, dose response (AID 720594). As to conditions: 72 h; series mostly up to 26 µM. On the technique in general: Cellular ATP, detected with luciferase, serves as a proxy for viable cell number.
With `CC1CCN(S(=O)(=O)c2ccc(C(=O)Nc3nnc(-c4ccno4)o3)cc2)CC1`, the compound was classed as inactive.

As for `O=C(Nc1nc(-c2ccccn2)cs1)c1ccc(S(=O)(=O)N2CCOCC2)cc1`, the result was inactive.

For the compound `c1ccc(-c2nc(-c3ccncc3)n[nH]2)nc1`, the compound was classed as inactive.

For `Cc1ccc(C(=O)Nc2nc(-c3ccccc3)cs2)o1`, the call was inactive.

Regarding `O=C(Nc1nc(-c2ccncc2)cs1)c1ccco1`, the call was inactive.

Regarding `O=C(CSc1ccc(-c2ccccn2)nn1)Nc1nccs1`, the compound was called inactive.

Consider `O=C(Nc1nnc(C2=COCCO2)o1)c1ccc(S(=O)(=O)N2CCCCC2)cc1`, for which the compound was classed as inactive.

On to `FC(F)(F)c1cc(-c2nn[nH]n2)cc(C(F)(F)F)c1`, for which the call was inactive.

For the compound `Cc1cccc(NC(=O)CSc2ccc(-c3ccccn3)nn2)c1C`, the compound was called inactive.

Regarding `Cc1c(C(=O)N(C)C)sc2nc(-c3ccccn3)[nH]c(=O)c12`, the outcome was inactive.

For `Cc1nnc(NC(=O)c2ccc(S(=O)(=O)N3CCCCC3)cc2)o1`, the outcome was inactive.

As to `CC1CCN(S(=O)(=O)c2ccc(C(=O)Nc3nnc(C4CC4)o3)cc2)CC1`, the compound was called inactive.

On to `CC1CC(C)CN(S(=O)(=O)c2ccc(C(=O)Nc3nnc(C4=COCCO4)o3)cc2)C1` (centres undefined), for which the call was inactive.

As to `Cc1ccc(C(=O)Nc2nc(-c3ccccn3)cs2)o1`, the outcome was inactive.
